The structures appear in SMILES notation. Out of some 2,300 compounds screened, about 1,200 (52%) were called active. Inconclusive results (about 34%) are left out. Calls follow the shape of the dose curve; as a rule, active = well fitted inhibition curve with a large enough effect; inconclusive = small, poorly fitted or top-dose-only effect, or effect the other way; inactive = no such curve, though single readings can be large or run the other way. So high a share suggests a set chosen from earlier hits. Some of the results follow.
Potency is read from the fitted curve at half-maximal effect.

A short description of this assay: Confirmation screen for delayed death inhibitors of the malarial parasite plastid, 48 hour incubation. Also: nearly all actives have a fitted effect of over 65% in size. To be noted: P. falciparum-infected erythrocytes, luciferase growth; series mostly up to 28.7 µM. Put shortly: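 Erythrocytes infected with luciferase-expressing P. falciparum (2% hematocrit, 0.1% parasitemia) incubated with compounds 48 hours at 37 C, 5% CO2, in RPMI/Albumax. Growth inhibition scored as reduced luminescence after detection reagent.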
For `O=C(CSc1nnc(NC(=O)c2ccccc2[N+](=O)[O-])s1)NCC1CCCO1` (centres undefined), the Potency result is “inactive”.

With `CCN1CCCC1CNC(=O)CS(=O)(=O)Cc1nc(-c2ccccc2C)oc1C` (centres undefined), the Potency is 11.2 µM (active).

For the compound `CC(=O)c1c(C)[nH]c(C(=O)COC(=O)COc2ccccc2F)c1C`, the Potency entry is “inactive”.

Consider `Cc1nnnn1/C(=C\c1ccccc1)C(=O)OCC(=O)N1CC2(C)CC1CC(C)(C)C2` (centres undefined), for which the Potency was 12.6 µM (active).

Take `COc1ccccc1NC(=O)Cn1cnc2sc(C(=O)Nc3ccc(OC)c(OC)c3)c(C)c2c1=O`: the Potency is 12.6 µM (active).

Turning to `O=C(CCN1C(=O)c2ccccc2C1=O)C1=NN[C@@H]2C(=O)N(c3ccc(F)cc3)C(=O)[C@H]12`, the Potency result was “inactive”.

In the case of `CCOc1ccc(-c2c(C(=O)N/N=C/c3ccc(OC(C)C)cc3)nnn2-c2nonc2N)cc1`, the Potency was 15.8 µM (active).

As to `CC(C)(C)C(=O)/C(=C\c1cccc([N+](=O)[O-])c1)n1cncn1`, the Potency is 14.1 µM (active).

`COCCn1c(=NC(=O)/C=C/c2ccccc2)sc2cc(NC(C)=O)ccc21`: the Potency is 10 µM (active).

Turning to `CCCN1CCc2c(sc3nc(SCC)n(-c4ccccc4)c(=O)c23)C1`, the Potency was 1.78 µM (active).

In the case of `CCC(=O)N1CCN(c2ccc(NC(=O)c3ccc([N+](=O)[O-])o3)cc2Cl)CC1`, the Potency is 12.6 µM (active).

Turning to `COc1ccc(CCN2CCCn3c2nc2c3c(=O)n(Cc3ccccc3F)c(=O)n2C)cc1OC`, the Potency was 5.01 µM (active).

As for `CCOC(=O)C1CCN(c2c(NCc3ccc(C(=O)NCCC(C)C)cc3)c(=O)c2=O)CC1`, the Potency is 2.24 µM (active).

Regarding `COC(=O)c1c(-c2ccccc2)csc1NC(=O)c1c(-c2ccccc2)noc1C`, the Potency was 14.1 µM (active).

Consider `COc1ccc(CN(C(=O)/C=C/C(=O)c2ccc(OC)cc2O)C(C(=O)NC2CCCCC2)c2ccncc2)cc1` (centres undefined), for which the Potency is 7.94 µM (active).

`Cc1c(CN2CCC(CO)(CCOc3ccccc3)CC2)[nH]c2ccc(Cl)cc12`: the Potency was 7.08 µM (active).

With `CC(C)(C)c1cc(NC(=O)CCl)n(-c2ccccc2)n1`, the Potency was 12.6 µM (active).

On to `COc1ccc(C(=O)N2CCN(S(=O)(=O)c3ccc(C)cc3C)CC2)cc1OC`, for which the Potency was 12.6 µM (active).

For the compound `O=C(OCC(=O)N1CCN(c2ccccc2)CC1)c1cc(Cl)ccc1[N+](=O)[O-]`, the Potency result is “inactive”.

With `COc1ccc(CCn2c(C(C)C)nc3c(c(=O)c4ccccc4n3C)c2=O)cc1`, the Potency is 11.2 µM (active).

For the compound `CCCc1cc(NCc2ccccn2)n2nc(C)c(-c3ccccc3)c2n1`, the Potency is 5.62 µM (active).

For `O=C1c2ccccc2-n2c1nc1ccccc1c2=O`, the Potency was 0.708 µM (active).

Regarding `Nc1c(C(=O)CSc2nc3ccccc3o2)c(=O)[nH]c(=O)n1C1CC1`, the Potency was 14.1 µM (active).

With `Cn1c(=O)n(C)c2cc(NC(=O)CCl)ccc21`, the Potency was 2.24 µM (active).

Regarding `COC(=O)C(NC(=O)c1ccccc1C)(Nc1ncc(S(=O)(=O)c2ccc([N+](=O)[O-])cc2)s1)C(F)(F)F` (centres undefined), the Potency was 7.94 µM (active).

Regarding `COc1ccc(-c2cc(-c3ccccc3)nc(SC(C)C(=O)O)c2C#N)cc1` (centres undefined), the Potency is 14.1 µM (active).

Take `CCCCCCCn1c(=O)c(C(=O)OC)c(N)c2ccccc21`: the Potency is 12.6 µM (active).

For the compound `COc1ccc(S(=O)(=O)N2CCc3ccccc32)cc1C(=O)Nc1cccnc1`, the Potency was 12.6 µM (active).

Regarding `CN1c2ccccc2C(C)(C)C12CC(c1ccc(S(=O)(=O)N3CCCCC3)cc1)=NO2` (centres undefined), the Potency was 5.62 µM (active).

As to `CCCCCCC1C(C#N)=C(N)OC2=C1C(=O)CCC2` (centres undefined), the Potency entry is “inactive”.

Consider `O=[N+]([O-])c1ccc(N2CCN(c3ccccc3)CC2)nc1`, for which the Potency result is “inactive”.

Consider `Cc1cc(C)n2nc(SCC(=O)N3CCN(c4ccc(F)cc4)CC3)nc2n1`, for which the Potency was 12.6 µM (active).

For the compound `O[C@@H](c1cc(C(F)(F)F)nc2c(C(F)(F)F)cccc12)[C@H]1CCCCN1`, the Potency is 0.178 µM (active).

For the compound `COc1ccccc1N(Cc1ccccc1)S(=O)(=O)c1cccc(C(=O)Nc2ccccn2)c1`, the Potency is 8.91 µM (active).

Consider `COC(=O)C1=CN(Cc2ccc(F)cc2)C=C(C(=O)OC)C1c1ccc(O)c(OC)c1`, for which the Potency is 11.2 µM (active).

Turning to `CCCN1CCC(NC(=O)CC2C(=O)NCCN2Cc2cccc(OC)c2)CC1` (centres undefined), the Potency result is “inactive”.

On to `CCc1noc(C)c1C(=O)NC1CC(C)(C)Cc2c1cnn2-c1ccccc1` (centres undefined), for which the Potency was 15.8 µM (active).

Regarding `O=C(CNC(=O)c1ccco1)OCC(=O)c1ccccc1`, the Potency result was “inactive”.

With `CCCSc1nc2c(cnn2-c2ccccc2)c(=O)[nH]1`, the Potency entry is “inactive”.

Regarding `CCOc1ccc(CCn2c(-c3ccco3)nc3ccccc3c2=O)cc1OCC`, the Potency was 10 µM (active).

`Cc1cc(OCC(=O)N[C@@H](CSCc2ccccc2)C(=O)O)c2c(C)c(C)c(=O)oc2c1`: the Potency was 14.1 µM (active).

In the case of `Nc1nonc1-n1nnc(C(=O)N/N=C/c2cccc(Cl)c2)c1-c1ccc2c(c1)OCO2`, the Potency is 0.126 µM (active).

As to `COc1ccc(-c2c(-c3ccc(OC)c(C)c3O)n[nH]c2C)cc1`, the Potency was 14.1 µM (active).

As to `CC(C)C1N=C(c2ccc3c(c2)OCO3)CC(c2ccccc2O)N1` (centres undefined), the Potency is 12.6 µM (active).

On to `COC(=O)COc1ccc(S(=O)(=O)NCCC2=CCCCC2)cc1Cl`, for which the Potency result is “inactive”.

In the case of `O=C(NC1CCC1)C1CCC(=O)N(Cc2ccccc2F)C1` (centres undefined), the Potency result is “inactive”.

In the case of `CC1CCCCN1C(=O)COC(=O)c1cccc(NS(=O)(=O)c2ccccc2)c1` (centres undefined), the Potency entry was “inactive”.

`Cc1ccc(C(=O)NC2CCCC2)cc1S(=O)(=O)N1CCCCC1`: the Potency is 11.2 µM (active).

Regarding `CCn1c(SCC(=O)Nc2ccc(C)cc2)nc2sc3c(c2c1=O)CCN(C)C3`, the Potency is 1.41 µM (active).

On to `N#C/C(=C\C=C\c1ccccc1[N+](=O)[O-])C(=O)NC1CCCCC1`, for which the Potency was 4.47 µM (active).

For `CSc1ccccc1OCc1cc(C(=O)NCCCn2nc(C)cc2C)no1`, the Potency is 15.8 µM (active).

For `O=C(NCc1cccnc1)/C(=C\c1ccc(-c2cccc(Cl)c2)o1)S(=O)(=O)c1ccccc1`, the Potency was 12.6 µM (active).

With `COc1ccc(C(=O)/C=C/c2cccnc2)c(OC)c1`, the Potency was 7.94 µM (active).

Consider `COc1ccc(S(=O)(=O)N2CCCN(S(=O)(=O)c3ccc(OC)c(C)c3)CC2)cc1C`, for which the Potency is 14.1 µM (active).

Turning to `O=C(Nc1cc(Cl)ccc1N1CCCC1)C1=NN(c2ccccc2)C(=O)CC1`, the Potency was 14.1 µM (active).

With `Clc1ccc(-c2c[n+](Cc3ccc(Br)cc3)c3n2CCCCC3)cc1`, the Potency was 0.199 µM (active).

Take `O=C(Cc1cccs1)NCCc1ccc(Cl)cc1`: the Potency is 4.47 µM (active).

With `CO[C@H](C(=O)[C@@H](O)[C@@H](C)O)C1Cc2cc3cc(O[C@H]4C[C@@H](O[C@H]5C[C@@H](O)[C@H](O)[C@@H](C)O5)[C@@H](O)[C@@H](C)O4)c(C)c(O)c3c(O)c2C(=O)[C@H]1O[C@H]1C[C@@H](O[C@H]2C[C@@H](O[C@H]3C[C@](C)(O)[C@H](O)[C@@H](C)O3)[C@H](O)[C@@H](C)O2)[C@H](O)[C@@H](C)O1` (some centres undefined), the Potency is 0.562 µM (active).

Take `CCO[C@H]1OC(C(=O)N2CCN(Cc3ccc4c(c3)OCO4)CC2)=C[C@@H](c2ccc(C(F)(F)F)cc2)[C@@H]1CCCO`: the Potency is 3.55 µM (active).

In the case of `Cn1cc([N+](=O)[O-])c(C(=O)Nc2cnn(Cc3ccc(F)cc3)c2)n1`, the Potency result was “inactive”.

With `COc1cccc2sc(Nc3nnc(-c4ccc(F)cc4)o3)nc12`, the Potency was 7.08 µM (active).

`COc1ccccc1CCNC(=O)CCn1nc(C)c2c(C)n(-c3ccccc3)nc2c1=O`: the Potency is 14.1 µM (active).

With `O=S(=O)(c1ccc(Cl)c(NC(=S)N/N=C/c2ccc(O)cc2)c1)N1CCOCC1`, the Potency was 11.2 µM (active).

For `Cc1ccc(-c2nn(C(C)(C)C)c3ncnc(N)c23)cc1`, the Potency is 5.62 µM (active).

Take `O=C(CSc1nc(-c2ccco2)cc(C(F)(F)F)n1)Nc1ccccc1C(F)(F)F`: the Potency is 14.1 µM (active).

In the case of `CC(=O)N1CCSc2ccc(S(=O)(=O)Nc3ccc(C)cc3)cc21`, the Potency was 10 µM (active).

On to `O=S(=O)(NCC(O)c1ccccc1)c1cc(Cl)sc1Cl` (centres undefined), for which the Potency result was “inactive”.

With `COc1ccc(-n2c(C)cc(C(=O)Cn3c(NCCO)nc4ccccc43)c2C)cc1`, the Potency is 12.6 µM (active).

With `CCc1nc(SCC(=O)N2c3ccccc3CC2C)c2c(C)c(C)sc2n1` (centres undefined), the Potency is 11.2 µM (active).

For the compound `O=C(CSc1nnc(COc2ccccc2)n1-c1ccccc1)c1cccs1`, the Potency is 14.1 µM (active).

In the case of `O=C(NNc1ccnc2cc(Cl)ccc12)C1CCCCC1`, the Potency is 0.891 µM (active).

For `O=[N+]([O-])c1cccc(-c2c[n+]3c(n2-c2ccccc2)SCC3)c1`, the Potency was 2.51 µM (active).

Regarding `COc1ccccc1/C=C/C(=O)/C=C/c1ccccc1O`, the Potency is 1.41 µM (active).

With `CN(C)S(=O)(=O)c1cc(NC(=O)c2cc(=O)c3ccccc3o2)ccc1Cl`, the Potency is 11.2 µM (active).

As for `CC(C)C[C@@H](CN=[N+]=[N-])N1CCN(C)CCC1=O`, the Potency result is “inactive”.

On to `COc1ccc(/C=C2\N=C(SC)N(c3ccccc3OC)C2=O)cc1`, for which the Potency is 14.1 µM (active).

In the case of `CC[C@@H](C)C(NC(=O)OC(C)(C)C)c1cn([C@@H](Cc2ccc(O)cc2)C(=O)N2CCN(C(=O)OC(C)(C)C)CC2)nn1` (some centres undefined), the Potency was 12.6 µM (active).

Take `CC(C)(C)C1C/C(=C/c2ccccn2)C(=O)/C(=C/c2ccccn2)C1` (centres undefined): the Potency was 0.316 µM (active).

Take `CCOC(=O)Nc1ccc2c(CNC(C)c3ccccc3OC)cc(=O)oc2c1` (centres undefined): the Potency was 14.1 µM (active).

For the compound `Cc1ccc(-c2csc3nc[nH]c(=O)c23)cc1`, the Potency entry was “inactive”.

Consider `Cn1nc(C(F)(F)F)c(C(=O)Nc2ccc(F)cc2F)c1Sc1ccc(C(F)(F)F)cc1`, for which the Potency was 12.6 µM (active).

Turning to `N=c1c2c(n(Cc3ccc(Cl)c(Cl)c3)c3c1CCC3)CCCC2`, the Potency was 0.355 µM (active).

For the compound `CCCC(=O)N1CCN(c2ccc(NC(=O)c3ccc([N+](=O)[O-])o3)cc2Cl)CC1`, the Potency is 11.2 µM (active).

As to `C=C[C@]1(C)C[C@@H](OC(=O)CSCCN(CC)CC)[C@]2(C)C(C)CC[C@]3(CCC(=O)[C@H]32)[C@@H](C)[C@@H]1O` (some centres undefined), the Potency is 14.1 µM (active).

For the origin of these results see PubChem BioAssay AID504850 (National Center for Advancing Translational Sciences (NCATS), 2011).
